The list is not random: actives were taken first. Their share in the collection is about 5.7%.
hgDAF12 agonist: H. glycines DAF-12 receptor agonists, primary screen, cell-based, luminescence, HEK293, GAL4 fusion, UAS-luciferase. 1.8% of 370,000 active. activation, % at 6.8 µM. HEK293 GAL4-hgDAF12 UAS-luciferase reporter, agonist luminescence; normalized to butyrate control;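 active = activation above a cutoff set at the mean of all screened compounds plus 3 SD, cut at about 10% in these data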;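 also: 0% = DMSO wells and 100% = sodium butyrate wells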
DAX1 inh-1: DAX1 (NR0B1) inhibitors, primary screen, cell-based, HEK293, Gal4-DAX1, luciferase luminescence | HEK293 Gal4-DAX1 luciferase reporter | inhibition, % at 6.75 µM | 0.99% of 340,000 active;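 active = inhibition above the mean over all tested compounds plus 3 SD, cut at about 4.2% in these data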;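 also: 0% = DAX1-transfected cells with DMSO and 100% = empty-vector control cells with DMSO; inhibition shows as a rise in luminescence from relieved DAX1 repression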
Target sequence (P51843 207-470 limits assumed): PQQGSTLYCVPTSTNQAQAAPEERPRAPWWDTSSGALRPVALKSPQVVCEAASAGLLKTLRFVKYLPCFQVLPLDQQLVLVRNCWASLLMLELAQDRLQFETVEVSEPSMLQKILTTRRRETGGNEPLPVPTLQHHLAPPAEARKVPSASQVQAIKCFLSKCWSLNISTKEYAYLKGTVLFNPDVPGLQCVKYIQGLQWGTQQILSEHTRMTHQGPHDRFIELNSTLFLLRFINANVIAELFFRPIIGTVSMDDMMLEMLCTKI
AHR act: AHR activators, primary screen, cell-based, luminescence, luciferase reporter, human | AHR-responsive luciferase reporter cells | Aryl hydrocarbon receptor (Homo sapiens), P35869 | 2.5% of 320,000 active | activation, % at 5 µM; in the data active = activation above about 47%;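 also: 0% = vehicle wells and 100% = reference agonist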
DAX1 inh-2: DAX1 (NR0B1) inhibitors on StAR promoter, primary screen, cell-based, luminescence, SF-1 (NR5A1), full-length DAX-1; 1.1% of 370,000 active; HEK293T StAR-luciferase reporter, SF-1/DAX-1 repression relief; inhibition, % at 6.8 µM;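 active = inhibition above the mean over all tested compounds plus 3 SD, cut at about 3.6% in these data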;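 also: 0% = DAX-1 cells with DMSO and 100% = cells lacking DAX-1 with DMSO; higher inhibition means more luminescence from relief of DAX-1 repression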
ssDAF12 agonist: S. stercoralis DAF-12 nuclear receptor activators, primary screen, cell-based, luminescence, HEK293, GRIP1 co-expression, lit1-tk-luc; 1% of 370,000 active; activation, % at 6.8 µM; AID 652126, 2013; Nuclear hormone receptor DAF-12 (Strongyloides stercoralis); HEK293 ssDAF-12/GRIP1 lit1-tk-luc reporter; % of 3 µM dafachronic acid response;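 active = activation above the mean over all tested compounds plus 3 SD, cut at about 0.9% in these data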;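 also: 0% = DMSO-only wells and 100% = 3 µM delta7-dafachronic acid wells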
hcDAF-12 act: H. contortus DAF-12 nuclear receptor activators, primary screen, cell-based, luminescence, HEK293, lit1-tk-luc reporter; HEK293 hcDAF-12 lit1-tk-luc reporter; 0% DMSO, 100% Δ7-dafachronic acid; activation, % at 6.8 µM; 1.4% of 370,000 active; AID 652067, 2013;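 active = activation above the mean of all tested compounds plus 3 SD, cut at about 5.5% in these data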;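 also: 100% = response to 3 µM Δ7-dafachronic acid high control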
An asterisk follows results filed as active; nt = no result given.

SMILES	hgDAF12 agonist	DAX1 inh-1	AHR act	DAX1 inh-2	ssDAF12 agonist	hcDAF-12 act
Cc1[nH]n(-c2ccccc2)c(=O)c1C=NC1CCCCC1	4.4	0.3	4.3	0.0	-1.5	1.0
CCc1ccc(C2=NN(C(=O)CCC(=O)O)C(c3cccs3)C2)cc1 (stereo unspecified)	6.0	4.7*	10.6	-0.5	0.1	1.0
Cc1ccc(C(C)C)c(OCC(=O)OCC(=O)NC2CCS(=O)(=O)C2)c1 (stereo unspecified)	1.0	-0.5	-1.1	1.2	-0.6	0.3
Cc1ccc(S(=O)(=O)NCC(=O)OC(C(=O)c2ccccc2)c2ccccc2)cc1 (stereo unspecified)	1.2	0.2	0.2	0.3	-1.7	1.2
CCc1ccc(C2C3=C(CCCC3=O)OC3=C2C(=O)CCC3)cc1	1.2	-1.3	-2.5	-0.2	-1.0	-0.5
CCCCNC(=O)NCC1CCN(Cc2ccc(OC)cc2)CC1	-0.9	nt	nt	0.1	-1.6	-0.7
CCOC(=O)c1nc(-c2ccc(OC)c(OC)c2)cnc1C#N	-3.7	6.9*	0.7	0.5	-0.6	3.8
COc1ccc(Cl)cc1NC(=O)CN(C)C(=O)C12CC3CC(CC(Cl)(C3)C1)C2	-1.1	-0.1	nt	0.9	-0.5	-1.6
CC(=O)Nc1ccc(S(=O)(=O)NCC2CCCO2)cc1 (stereo unspecified)	0.0	5.1*	-3.1	-0.5	-0.6	0.1
O=C(NCc1cc(Cl)cc(Cl)c1)c1ccc2nc([C@H]3C[C@H](O)[C@@H](CO)O3)[nH]c2c1	-2.1	nt	nt	-0.3	-1.0	-0.8
Cc1ccc(S(=O)(=O)Cc2ccc(C(=O)N3CCN(c4ccccn4)CC3)o2)cc1	0.5	4.7*	17.1	0.0	-1.7	-0.7
Cc1ccc(C2NNC(=O)C2NC(=O)c2ccccc2)cc1 (stereo unspecified)	5.0	4.5*	7.7	0.9	-0.6	0.6
O=C(NC1CCOc2ccccc21)c1ccccn1 (stereo unspecified)	1.6	-0.1	3.3	0.0	0.3	5.8*
CCN(CC)c1ccc(C(=O)OCC(=O)Nc2sccc2C#N)cc1	10.7*	0.5	9.6	1.9	-0.1	5.3
CC(=O)CCc1oc2ccc(C)cc2c1Cc1ccccc1	4.7	-0.1	22.2	0.3	1.6*	6.5*
Cc1ccc(C2(c3ccccc3)NC(=O)N(CC(=O)NC3(C#N)CCCC3)C2=O)cc1C (stereo unspecified)	4.3	-0.2	1.0	0.1	-1.0	-2.5
COC(=O)[C@]12C[C@H](CC(=O)NCC34CC5CC(CC(C5)C3)C4)C(=O)N(CCc3ccc(OC)c(OC)c3)C1=C[C@H](C(C)C)O[C@@H]2C1CC1	-0.1	nt	nt	0.3	-0.6	-1.2
CCCCN1C(=O)C(CC(=O)NCCc2ccccn2)CC(C(=O)N(C(C)C)C(C)C)=C1C (stereo unspecified)	-0.4	-0.3	nt	-0.4	-1.6	-1.2
COc1ccc(-c2cc(C(=O)N/N=C/c3ccc4c(c3)OCO4)c3ccccc3n2)c(OC)c1	-7.9	-2.0	48.5*	-2.0	-1.5	-3.6
C=CCn1c(CCc2ccccc2)nnc1SCC(=O)OC	-0.1	-2.6	-0.5	0.3	-0.6	0.7
CC(=O)COc1cc2c(-c3cc4ccccc4o3)cc(=O)oc2cc1C	0.7	0.5	18.5	-0.2	-1.1	-1.9
COCCNC(=O)CCn1nc(-c2ccc(C)cc2)ccc1=O	1.5	0.9	3.7	-0.2	-0.5	-0.6
O=C(N/N=C1\C2CN3CCN(C2)CC1(c1ccccc1)C3)c1ccc(F)cc1	9.8	1.8	6.0	0.6	-1.7	-0.8
CCCCCCCc1ccc(-c2ccc(O)cc2)nc1	11.8*	-0.2	-2.1	1.2	-0.8	1.6
O=C(NCc1cccnc1)c1cc2nc(-c3cccs3)cc(C(F)(F)Cl)n2n1	-2.4	-1.1	0.3	-1.4	-2.0	-2.5
SMILES	hgDAF12 agonist	DAX1 inh-1	AHR act	DAX1 inh-2	ssDAF12 agonist	hcDAF-12 act
O=C(Cn1c(=O)[nH]c2ccsc2c1=O)NC1CCCCCC1	3.1	7.3*	1.1	0.6	-1.5	0.1
Cc1nnsc1-c1c(C(=O)N2CCOCC2)c(C)nn1-c1ccc(Cl)cc1	-0.5	4.8*	3.8	0.3	-1.5	-0.3
Cc1cccc(/C=N/NC(=O)Cc2ccc(Cl)cc2)c1O	-3.8	0.1	52.0*	-0.6	-1.8	-1.5
COc1ccc2nc(NC(=O)C3CCN(C(=O)c4ccco4)CC3)sc2c1	4.8	0.6	-7.5	0.3	-1.3	-1.0
Cc1cc(C)c2c(N)c(C(=O)NN)sc2n1	-3.6	-0.5	21.1	-1.0	-1.6	-1.2
C=CCn1c(=N)n(CC(=O)c2ccc(Br)s2)c2ccccc21	-3.6	3.0	79.6*	0.6	-1.7	-0.6
COc1ccc(-c2nnn(CC(=O)N(CCCN3CCOCC3)C(C(=O)NC3CCCC3)c3ccco3)n2)cc1 (stereo unspecified)	-2.4	5.2*	1.6	-0.2	-1.1	-0.9
O=C(O)C1C=CCC(C(=O)O)C1 (stereo unspecified)	-0.4	0.2	nt	0.1	2.4*	-0.1
CCN(CC)C(=O)C(=O)Nc1ccc(OC)c(Cl)c1	3.7	-0.3	7.8	0.8	-1.2	1.5
CCn1c(SCC(=O)Nc2ccc3c(c2)OCO3)nnc1C1CC1	1.6	4.9*	19.8	-0.3	-0.5	0.2
COc1ccc(NC(=O)n2ncc3c(C)cccc32)cc1OC	5.0	0.2	-6.5	0.5	-0.4	-1.2
Nc1c(C(=O)N/N=C/c2cccnc2)oc2nc(-c3ccco3)cc(-c3ccco3)c12	1.4	nt	14.8	-0.5	0.9*	2.5
CSc1ccc(S(=O)(=O)NCC(=O)OCC(=O)N(C)C2CCCCC2)cc1[N+](=O)[O-]	1.8	-0.5	-0.8	1.4	-1.1	-1.3
Cc1ccc([N+](=O)[O-])cc1N=Cc1ccc(Br)s1	-2.0	0.2	6.3	-0.3	-1.4	2.0
O=C(NCCc1cccs1)c1cccs1	10.6*	1.5	7.2	3.2	-0.4	2.1
Nc1c(C(=O)Nc2ccc(Cl)cc2)sc2nc(N3CCOCC3)c3c(c12)CCCC3	1.0	0.4	-2.4	-0.1	-0.6	-1.6
COc1ccc(NC(=O)C2C(c3ccc4c(c3)OCO4)=Nc3ccccc3N2C(C)=O)cc1 (stereo unspecified)	9.5	nt	nt	1.9	0.8	6.2*
Cc1cc(C)c(S(=O)(=O)Nc2ccccn2)c(C)c1	-0.8	4.3*	0.5	0.4	-1.7	-1.7
CN1C(=O)C(C)(C)c2cc(S(=O)(=O)N3CCN(c4cccc(Cl)c4)CC3)ccc21	-4.5	-1.1	9.8	-1.2	-1.2	-1.6
